Experimental data as given in PubChem BioAssay (NCATS).
Inconclusive results are not listed. A call without a number means that no potency is given here. Calls of active or inactive are those of the source. Unless noted, calls follow the shape of the dose curve; as a rule, active = well fitted curve in the direction sought with a large enough effect; inconclusive = small, poorly fitted or top-dose-only effect, or another doubt; inactive = no such curve, though single readings can be large; an effect the other way counts as inactive or inconclusive.

Experiments:
[1] = qHTS for differential inhibitors of proliferation of Plasmodium falciparum line HB3 (AID 1886); conditions: Potency: Plasmodium falciparum HB3 proliferation inhibition;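 also: parasites grown with compound for 72 h before SYBR Green readout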; also: potency is read from the fitted curve at half-maximal effect
[2] = biological target: Ferritin light chain (Equus caballus) (UniProt P02791); assay: qHTS Validation Assay for Identification of Novel General Anesthetics (AID 2323)
Outline: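 Competitive displacement of profluorescent 1-aminoanthracene (1-AMA, 50% saturated solution in PBS) from 10 uM horse-spleen apoferritin. Compounds incubated 10 min at room temperature; fluorescence read at 380 nm excitation/535 nm emission, normalized to free 1-AMA and complex, fitted with four-parameter Hill equation.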

[3] = biological target: ATP-dependent DNA helicase Q1 (Homo sapiens) (UniProt P46063); assay: qHTS Validation Assay for Inhibitors of RecQ-Like Dna Helicase 1 (RECQ1) (AID 2353)
Outline: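 50 nM RECQ1T1 preincubated 15 min with compound in Tris pH 8.0 buffer with MgCl2, DTT, Tween-20 and 2.5 ug/ml poly(dI-dC); started with 200 nM TAMRA/BHQ-2 forked duplex and 2 mM ATP. Unwinding read as fluorescence (525/598 nm), two reads 2 h apart.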

[4] = Cytometric Cell-Based qHTS for Inhibitors of the mTORC1 Signaling Pathway in MEF (Tsc2-/-, p53-/-) Cells (AID 2660);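 also: percent of cells above a phospho-rpS6 to PI ratio cutoff in each well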
Outline: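 Immunofluorescence qHTS of rpS6 Ser235/236 phosphorylation: MEFs (Tsc2-/-, p53-/-) treated 24 h, 37 C, in DMEM + 10% FBS. Alexa-488 signal normalized to PI count, referenced to rapamycin (7.5 nM) and DMSO; PI cell number recorded for viability.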

[5] = High Content Imaging Cell-Based qHTS for Inhibitors of the mTORC1 Signaling Pathway in MEF (Tsc2-/-, p53-/-) Cells (AID 2666); conditions: at 38.3 µM (top of the series);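 also: percent of cells scored positive for phospho-rpS6 Ser235/236 immunostaining by imaging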
Outline: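 Phospho-rpS6 (Ser235/236) immunofluorescence, normalized and scored as % positive cells using rapamycin and DMSO controls, was read in empty-vector Tsc2-/-, p53-/- MEFs after 24 h compound exposure at 37 C; propidium iodide counted cells.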

[6] = High Content Imaging Cell-Based qHTS for Inhibitors of the mTORC1 Signaling Pathway in MEF Cells (AID 2667);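 also: Tsc2-/- p53-/- MEFs stably re-expressing wild-type Tsc2 exposed 24 h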
Outline: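 WT MEFs (Tsc2-/-, p53-/- re-expressing Tsc2), in DMEM + 10% FBS, were treated with compound for 24 h at 37 C. Cells were then fixed and stained for phospho-rpS6 Ser235/236 with propidium iodide as cell count. Values are % positive cells, with thresholds set against rapamycin-treated cells.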

[7] = Cytometry Cell-Based qHTS for Inhibitors of the mTORC1 Signaling Pathway in MEF cells (AID 2668);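 also: Tsc2-/- p53-/- mouse embryonic fibroblasts stably re-expressing wild-type Tsc2; percent cells positive for phospho-rpS6 Ser235/236 relative to propidium iodide stain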
Outline: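 WT MEFs (Tsc2-/-, p53-/- stably re-expressing WT Tsc2) in DMEM + 10% FBS received compounds 24 hrs after plating, for 24 hrs at 37 degree Celsius. Fixed cells stained with Alexa-488 anti-phospho-rpS6 Ser235/236 and propidium iodide; laser-scanning cytometry read-out.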

[8] = Validation screen for small molecules that induce DNA re-replication in MCF 10A normal breast cells (AID 463097); also: nearly all actives have a fitted effect of over 60% in size
Outline: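 Readout: Hoechst nuclear fluorescence intensity, 405 ex / 500-530 em, by scanning plate imager; re-replication scored as increase in nuclei with elevated DNA content. Cells exposed to compound 48 hr, 37 C, 5% CO2 beforehand.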

[9] = biological target: Ubiquitin carboxyl-terminal hydrolase 2 (Homo sapiens) (UniProt O75604); assay: qHTS Validation Assay for Inhibitors of Ubiquitin-specific Protease USP2a Using CHOP2 as the Reporter (AID 463106)
Outline: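 USP2 core (10 nM final) was preincubated with compound 30 min at RT in pH 8.0 Tris/CaCl2/beta-ME/CHAPS buffer. Ub-CHOP2 and reporter substrate (25 nM final each) were then added, with fluorescence (Ex 485/Em 531) read after 60 min. Data were normalized to NEM full inhibition and fitted to concentration-response curves.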

[10] = biological target: DNA polymerase III PolC-type (Bacillus subtilis (strain 168)) (UniProt P13267); assay: qHTS Validation Assay for the Inhibitors of DNA Replication in Gram-Positive Bacteria (AID 485295);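 also: PicoGreen fluorescence of double-stranded DNA made on primed circular M13 template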
Outline: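 Reconstituted B. subtilis holoenzyme (Pol III, beta clamp, SSB, primase) was preincubated with compound at room temperature, then given single-stranded circular M13Gori plus dNTPs and NTPs. EDTA-containing PicoGreen stopped the reaction, and dsDNA product was read by fluorescence.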

[11] = biological target: Tumor susceptibility gene 101 protein (Homo sapiens) (UniProt Q99816); assay: qHTS Validation Assay for Iinhibitors of HIV-1 Budding by Blocking the Interaction of PTAP/TSG101 (AID 485342; calls by dose curve)
Outline: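 Tsg101 binding domain (10 uM final) in pH 7.5 HEPES/NaCl/Tween 20/EDTA/TCEP buffer was mixed with pin-transferred compounds, then FITC-labeled PTAP peptide (50 nM final) was added; after 20 min at r.t., fluorescence polarization was read.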

[12] = qHTS Validation Assay to Find Inhibitors of Chronic Active B-Cell Receptor Signaling (AID 485345; active = well fitted curve in the direction sought with a large enough effect in the main read-out, with a control signal flat, not every such curve was filed as active)
Outline: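 TMD8 ABC-DLBCL cells stably carrying doxycycline-inducible IkappaBalpha–green luciferase fusion plus unfused red luciferase; compounds 46 uM to 3 nM, 4 h at 37C with doxycycline. Corrected green/red luminescence ratio normalized to 10 uM MG-132 and basal cell wells; curves fitted.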

[13] = biological target: Beta-2 adrenergic receptor (Homo sapiens) (UniProt P07550); assay: qHTS validation assay of beta-arrestin-biased ligands of beta2-adrenergic receptor (AID 485366)
Outline: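 Arrestin-recruitment (Tango) reporter: ligand-bound beta2-AR recruits beta-arrestin, releasing tTA, which upregulates luciferase. Titrations of up to 46 microM incubated 18 hr at 37 degrees C before luminescent readout.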

[14] = biological target: ATP-dependent 6-phosphofructokinase (Trypanosoma brucei brucei) (UniProt O15648); assay: qHTS Validation Assay to Find Inhibitors of T. brucei phosphofructokinase (AID 485368); conditions: outcome: dose series up to 57.5 µM
Outline: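 Steps: substrate mix (0.5 mM F6P, 0.1 mM ATP, MgCl2, TEA pH 8.0); compound; 1.25 nM T. brucei PFK; 45 min RT; ATP depletion 10 min; ADP-to-ATP detection 10 min; luminescence read; curve fitting and classification.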

[15] = Quantitative high throughput screen for delayed death inhibitors of the malarial parasite plastid, 96 hour incubation (AID 488745); also: nearly all actives have a fitted effect of over 70% in size; also: potency is read from the fitted curve at half-maximal effect
Outline: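 Growth of reporter-bearing P. falciparum in red cells is measured after 96 h with compound, covering two erythrocytic cycles. Luminescence from the integrated luciferase serves as the growth signal.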

[16] = Quantitative high throughput screen for delayed death inhibitors of the malarial parasite plastid, 48 hour incubation (AID 488752); also: nearly all actives have a fitted effect of over 65% in size; also: potency is read from the fitted curve at half-maximal effect
Outline: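 One parasite generation (48 h, 37 C, 5% CO2) of luciferase-reporter P. falciparum in erythrocytes is run with test compound; decreased luminescence indicates inhibited growth.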

[17] = biological target: Thioredoxin reductase 1, cytoplasmic (Rattus norvegicus) (UniProt O89049); assay: qHTS Assay for Substrates of Mammalian Selenoprotein Thioredoxin Reductase 1 (TrxR1) (AID 488772);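 also: NADPH fluorescence in the first read after selenite addition and not the 8 min delta; a drop in NADPH fluorescence below the no-compound background marks a TrxR1 substrate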
Outline: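 Quantitative HTS in Tris-HCl buffer at pH 7.5 with EDTA and Tween-20, using rat TrxR1, 400 uM NADPH and 400 uM selenite (final). A fall in initial NADPH fluorescence relative to background marked substrate behaviour.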

[18] = biological target: RecQ-like DNA helicase BLM (Homo sapiens) (UniProt P54132); assay: qHTS Validation Assay for Inhibitors of Bloom's syndrome helicase (BLM) (AID 2364)
Outline: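 50 nM BLM preincubated 15 min at room temperature with compound in pH 8.0 Tris buffer containing 2.5 ug/ml poly(dI-dC); started with 200 nM TAMRA/BHQ-2 forked duplex and 2 mM ATP (final). Unwinding read as TAMRA fluorescence increase, two reads 2 h apart.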

[19] = qHTS Assay for Modulators of Human Peripheral Myelin Protein 22 (PMP22) Expression/Activity (AID 1967; active = well fitted curve in the direction sought with a large enough effect in the signal ratio; the % refers to the signal ratio)
Outline: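 MSC80 mouse Schwann cells stably carrying Pmp22 promoter–green click beetle luciferase plus EF-alpha–red luciferase control were dosed for 24h at 37 °C. Dual-colour luminescence was filter-overlap corrected; %Activity came from green/red ratio versus untreated cells.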

Chain of Ubiquitin carboxyl-terminal hydrolase 2 (Homo sapiens) (O75604 whole entry, looked up): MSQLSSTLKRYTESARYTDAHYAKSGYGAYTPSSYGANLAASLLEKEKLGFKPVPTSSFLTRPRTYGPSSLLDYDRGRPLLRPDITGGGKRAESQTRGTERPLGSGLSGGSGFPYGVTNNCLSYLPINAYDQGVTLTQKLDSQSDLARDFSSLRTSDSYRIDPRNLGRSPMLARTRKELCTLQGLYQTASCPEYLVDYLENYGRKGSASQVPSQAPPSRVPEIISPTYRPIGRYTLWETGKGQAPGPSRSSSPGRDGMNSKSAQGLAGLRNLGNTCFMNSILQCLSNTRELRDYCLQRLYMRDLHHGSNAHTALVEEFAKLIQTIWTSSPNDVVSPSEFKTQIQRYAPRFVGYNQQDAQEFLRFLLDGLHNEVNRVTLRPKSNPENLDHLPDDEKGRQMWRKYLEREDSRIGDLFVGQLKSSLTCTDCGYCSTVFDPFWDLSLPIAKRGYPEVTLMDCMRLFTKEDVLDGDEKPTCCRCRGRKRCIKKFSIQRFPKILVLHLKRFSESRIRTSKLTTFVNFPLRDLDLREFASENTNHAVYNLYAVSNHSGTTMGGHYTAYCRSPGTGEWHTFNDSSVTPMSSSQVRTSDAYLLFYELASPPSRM
Chain of Tumor susceptibility gene 101 protein (Homo sapiens) (Q99816 whole entry, looked up, the tested form may be a part): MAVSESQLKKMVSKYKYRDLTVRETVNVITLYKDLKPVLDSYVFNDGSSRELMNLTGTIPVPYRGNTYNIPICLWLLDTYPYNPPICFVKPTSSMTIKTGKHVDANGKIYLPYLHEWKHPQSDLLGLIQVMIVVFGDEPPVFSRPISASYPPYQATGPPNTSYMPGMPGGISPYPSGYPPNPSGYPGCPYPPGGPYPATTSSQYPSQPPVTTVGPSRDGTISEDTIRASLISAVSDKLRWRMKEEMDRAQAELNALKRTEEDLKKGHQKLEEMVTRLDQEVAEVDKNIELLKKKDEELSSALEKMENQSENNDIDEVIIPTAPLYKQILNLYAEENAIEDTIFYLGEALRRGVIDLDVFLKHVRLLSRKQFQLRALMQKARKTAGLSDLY
Chain of ATP-dependent 6-phosphofructokinase (Trypanosoma brucei brucei) (O15648 whole entry, looked up): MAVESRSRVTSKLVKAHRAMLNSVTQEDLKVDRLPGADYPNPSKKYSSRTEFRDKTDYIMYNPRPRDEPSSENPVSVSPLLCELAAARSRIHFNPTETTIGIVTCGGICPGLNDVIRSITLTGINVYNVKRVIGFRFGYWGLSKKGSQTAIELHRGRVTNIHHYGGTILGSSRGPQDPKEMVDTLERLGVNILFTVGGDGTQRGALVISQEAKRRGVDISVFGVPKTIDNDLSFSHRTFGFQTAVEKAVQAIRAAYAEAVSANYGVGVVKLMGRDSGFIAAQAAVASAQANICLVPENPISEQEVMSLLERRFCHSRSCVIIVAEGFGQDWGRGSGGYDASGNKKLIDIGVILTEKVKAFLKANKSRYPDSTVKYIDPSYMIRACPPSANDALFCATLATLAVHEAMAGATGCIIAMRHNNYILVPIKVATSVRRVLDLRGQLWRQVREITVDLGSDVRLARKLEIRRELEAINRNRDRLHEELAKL
Chain of ATP-dependent DNA helicase Q1 (Homo sapiens) (P46063 whole entry, looked up): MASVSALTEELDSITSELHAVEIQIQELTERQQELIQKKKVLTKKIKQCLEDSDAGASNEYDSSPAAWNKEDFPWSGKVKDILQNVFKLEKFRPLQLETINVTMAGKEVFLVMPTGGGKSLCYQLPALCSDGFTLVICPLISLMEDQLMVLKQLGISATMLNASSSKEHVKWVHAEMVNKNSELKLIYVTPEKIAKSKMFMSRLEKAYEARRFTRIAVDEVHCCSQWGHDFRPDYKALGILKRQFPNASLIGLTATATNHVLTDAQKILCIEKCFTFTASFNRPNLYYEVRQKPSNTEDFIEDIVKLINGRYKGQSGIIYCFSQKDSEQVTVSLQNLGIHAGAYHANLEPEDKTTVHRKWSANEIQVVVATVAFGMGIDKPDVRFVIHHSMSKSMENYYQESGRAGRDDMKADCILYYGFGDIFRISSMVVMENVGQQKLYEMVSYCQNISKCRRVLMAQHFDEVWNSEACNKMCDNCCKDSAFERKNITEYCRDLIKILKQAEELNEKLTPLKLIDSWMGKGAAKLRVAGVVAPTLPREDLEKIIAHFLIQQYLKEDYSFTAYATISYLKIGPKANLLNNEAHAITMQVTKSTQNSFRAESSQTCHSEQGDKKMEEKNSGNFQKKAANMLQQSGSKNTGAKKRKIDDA
Chain of RecQ-like DNA helicase BLM (Homo sapiens) (P54132 whole entry, looked up): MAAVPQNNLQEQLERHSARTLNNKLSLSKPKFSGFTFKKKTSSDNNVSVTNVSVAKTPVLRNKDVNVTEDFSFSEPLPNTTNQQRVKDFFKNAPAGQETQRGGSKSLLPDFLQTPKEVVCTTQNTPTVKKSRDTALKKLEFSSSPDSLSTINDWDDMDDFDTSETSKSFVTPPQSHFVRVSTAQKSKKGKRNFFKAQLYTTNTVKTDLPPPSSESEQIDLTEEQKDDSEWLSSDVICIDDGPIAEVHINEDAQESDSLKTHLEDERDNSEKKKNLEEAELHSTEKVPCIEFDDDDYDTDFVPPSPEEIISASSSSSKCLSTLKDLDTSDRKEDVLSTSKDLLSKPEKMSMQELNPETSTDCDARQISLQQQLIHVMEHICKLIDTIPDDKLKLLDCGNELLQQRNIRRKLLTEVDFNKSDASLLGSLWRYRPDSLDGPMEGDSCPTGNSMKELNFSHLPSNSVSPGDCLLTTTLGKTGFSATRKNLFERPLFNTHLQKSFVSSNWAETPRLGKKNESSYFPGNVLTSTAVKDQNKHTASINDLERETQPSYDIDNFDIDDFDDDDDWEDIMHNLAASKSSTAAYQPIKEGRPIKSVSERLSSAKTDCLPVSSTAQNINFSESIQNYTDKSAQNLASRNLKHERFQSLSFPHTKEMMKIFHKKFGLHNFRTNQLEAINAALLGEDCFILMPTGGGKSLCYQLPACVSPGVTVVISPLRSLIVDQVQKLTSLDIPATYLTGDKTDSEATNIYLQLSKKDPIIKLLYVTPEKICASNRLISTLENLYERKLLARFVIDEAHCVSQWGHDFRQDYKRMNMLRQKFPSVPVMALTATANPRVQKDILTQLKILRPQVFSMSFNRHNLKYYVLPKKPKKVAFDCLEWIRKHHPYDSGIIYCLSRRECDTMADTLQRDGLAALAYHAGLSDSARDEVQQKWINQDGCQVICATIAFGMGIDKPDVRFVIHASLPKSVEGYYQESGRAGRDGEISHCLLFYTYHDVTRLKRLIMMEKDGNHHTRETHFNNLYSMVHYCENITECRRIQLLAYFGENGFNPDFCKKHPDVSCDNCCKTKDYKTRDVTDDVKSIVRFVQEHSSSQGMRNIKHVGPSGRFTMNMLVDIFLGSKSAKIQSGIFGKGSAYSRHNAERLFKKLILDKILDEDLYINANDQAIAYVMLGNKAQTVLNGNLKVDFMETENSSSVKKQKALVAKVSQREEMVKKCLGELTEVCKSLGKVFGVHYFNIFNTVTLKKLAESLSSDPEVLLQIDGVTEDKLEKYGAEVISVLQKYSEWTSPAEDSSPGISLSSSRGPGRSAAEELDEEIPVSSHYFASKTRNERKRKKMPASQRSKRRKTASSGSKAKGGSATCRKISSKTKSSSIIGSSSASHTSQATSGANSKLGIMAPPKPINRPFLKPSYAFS
Chain of Ferritin light chain (Equus caballus) (P02791 2-175 limits assumed): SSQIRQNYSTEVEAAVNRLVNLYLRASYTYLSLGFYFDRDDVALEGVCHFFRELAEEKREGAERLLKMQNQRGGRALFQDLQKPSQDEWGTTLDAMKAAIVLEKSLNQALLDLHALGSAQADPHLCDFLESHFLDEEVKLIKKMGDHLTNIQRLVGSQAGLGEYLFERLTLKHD
Chain of Thioredoxin reductase 1, cytoplasmic (Rattus norvegicus) (O89049 whole entry, looked up): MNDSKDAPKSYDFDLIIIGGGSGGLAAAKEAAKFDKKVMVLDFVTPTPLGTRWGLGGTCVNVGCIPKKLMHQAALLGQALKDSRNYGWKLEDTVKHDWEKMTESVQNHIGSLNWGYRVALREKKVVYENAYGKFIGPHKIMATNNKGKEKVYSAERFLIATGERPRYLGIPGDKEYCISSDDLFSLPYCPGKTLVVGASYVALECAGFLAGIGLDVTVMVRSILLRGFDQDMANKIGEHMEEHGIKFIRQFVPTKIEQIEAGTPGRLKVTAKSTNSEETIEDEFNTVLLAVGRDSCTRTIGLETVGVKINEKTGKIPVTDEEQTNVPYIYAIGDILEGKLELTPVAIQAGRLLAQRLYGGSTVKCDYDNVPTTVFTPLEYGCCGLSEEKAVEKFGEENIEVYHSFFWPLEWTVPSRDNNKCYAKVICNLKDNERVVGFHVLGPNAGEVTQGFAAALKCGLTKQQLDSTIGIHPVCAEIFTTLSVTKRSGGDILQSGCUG
Chain of Beta-2 adrenergic receptor (Homo sapiens) (P07550 whole entry, looked up): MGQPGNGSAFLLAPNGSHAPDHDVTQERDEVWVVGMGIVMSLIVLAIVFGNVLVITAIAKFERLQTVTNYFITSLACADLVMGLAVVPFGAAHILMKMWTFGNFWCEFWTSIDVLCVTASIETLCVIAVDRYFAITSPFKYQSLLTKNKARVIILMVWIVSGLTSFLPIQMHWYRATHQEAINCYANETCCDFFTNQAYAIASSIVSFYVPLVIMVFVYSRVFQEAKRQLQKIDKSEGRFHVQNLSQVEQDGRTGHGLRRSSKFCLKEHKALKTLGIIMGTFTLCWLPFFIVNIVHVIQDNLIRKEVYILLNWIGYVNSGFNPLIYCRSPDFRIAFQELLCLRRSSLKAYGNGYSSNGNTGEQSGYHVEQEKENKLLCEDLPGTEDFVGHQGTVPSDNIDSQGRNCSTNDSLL

Compound | Potency [1] | outcome [2] | outcome [3] | outcome [4] | outcome [5] | outcome [6] | outcome [7] | Potency [8] | outcome [9] | Potency [10] | outcome [11] | outcome [12] | outcome [13] | outcome [14] | Potency [15] | Potency [16] | outcome [17] | Potency [18] | outcome [19]
Clc1cccc(Cl)c1NC1=NCCN1 | inactive | inactive | inactive | inactive | inactive | inactive | inactive | inactive | inactive | inactive | inactive | inactive | inactive | inactive | inactive | inactive | inactive | – | –
C1COC(NC(C2CC2)C2CC2)=N1 | 10 µM (active) | inactive | inactive | inactive | inactive | inactive | inactive | – | inactive | inactive | inactive | inactive | inactive | inactive | – | inactive | inactive | inactive | –
NC(=O)c1cnccn1 | inactive | inactive | inactive | inactive | – | inactive | inactive | inactive | inactive | inactive | inactive | inactive | inactive | inactive | inactive | inactive | inactive | inactive | –
NCCCC(N)(C(=O)O)C(F)F (configuration not stated) | inactive | inactive | inactive | inactive | – | inactive | inactive | inactive | inactive | inactive | inactive | inactive | inactive | inactive | inactive | inactive | inactive | – | –
CC(C)C[C@H](NC(=O)[C@@H](O)[C@H](N)Cc1ccccc1)C(=O)O | 3.55 µM (active) | inactive | inactive | inactive | – | inactive | inactive | inactive | inactive | inactive | inactive | inactive | – | – | 0.37 µM (active) | 1.04 µM (active) | inactive | inactive | –
NC[C@H](O)c1ccc(O)c(O)c1 | inactive | inactive | inactive | inactive | – | inactive | inactive | inactive | inactive | inactive | inactive | inactive | inactive | – | inactive | inactive | inactive | – | –
CC(C)NCC(O)COc1ccc(COCCOC(C)C)cc1 (configuration not stated) | inactive | inactive | inactive | inactive | – | inactive | inactive | inactive | inactive | inactive | inactive | inactive | – | inactive | inactive | inactive | inactive | inactive | –
O=c1[nH]cnc2[nH]ncc12 | inactive | inactive | inactive | inactive | inactive | inactive | inactive | inactive | inactive | inactive | inactive | inactive | inactive | inactive | inactive | inactive | inactive | – | –
CC(=O)Oc1ccccc1C(=O)O | inactive | inactive | inactive | inactive | – | inactive | inactive | inactive | inactive | inactive | inactive | inactive | inactive | inactive | inactive | inactive | inactive | – | inactive
CN1CCN(CCCN2c3ccccc3Sc3ccc(C(F)(F)F)cc32)CC1 | 7.94 µM (active) | inactive | inactive | – | – | inactive | – | – | inactive | inactive | inactive | – | inactive | inactive | – | 9.28 µM (active) | inactive | inactive | –
Cc1cnc(NC(=O)C2=C(O)c3ccccc3S(=O)(=O)N2C)s1 | inactive | inactive | inactive | inactive | – | inactive | inactive | inactive | – | inactive | inactive | – | inactive | – | inactive | inactive | inactive | inactive | –
O=c1n(CCCN2CCN(c3cccc(Cl)c3)CC2)nc2ccccn12 | inactive | inactive | inactive | inactive | – | inactive | inactive | inactive | inactive | inactive | inactive | – | inactive | – | inactive | inactive | inactive | inactive | –
